Measurements from PubChem BioAssay (NCI).
This is part of a sample that, as a whole, favours compounds with a hit. Of some 79,000 tested, about 15% had one in any assay. Rule as the data show it: active = growth inhibition above about 70%; inactive = the rest.

Experiments:
[1] = NCI Yeast Anticancer Drug Screen. Data for the rad50 strain (AID 155);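 also: 0% = growth of vehicle-only cultures of the same strain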; details: S. cerevisiae rad50 strain growth inhibition; at 50.0 µM; stronger effect = higher value
Summary of the method: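 Vehicle-treated cultures provide the reference for the growth inhibition reported for compound-exposed, repair-deficient yeast.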

[2] = NCI Yeast Anticancer Drug Screen. Data for the mec2-1 strain (AID 157); details: S. cerevisiae mec2-1 strain, at 50.0 µM, stronger effect = higher value
Summary of the method: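 mec2-1 yeast strain, carrying an alteration in DNA damage repair or cell cycle control, was exposed to compounds; growth inhibition was measured relative to vehicle-treated controls.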

[3] = NCI Yeast Anticancer Drug Screen. Data for the sgs1 mgt1 strain (AID 161);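 also: 0% = growth of cultures given vehicle only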; details: S. cerevisiae sgs1 mgt1 strain, at 50.0 µM, stronger effect = higher value
Summary of the method: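 Yeast cells carrying a defined DNA-repair defect were exposed to test compounds. Growth inhibition was measured relative to vehicle-treated controls.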

[4] = NCI Yeast Anticancer Drug Screen. Data for the cln2 rad14 strain (AID 165);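 also: 0% = growth equal to vehicle treated cultures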; details: S. cerevisiae cln2 rad14 strain, at 50.0 µM, stronger effect = higher value
Summary of the method: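 Yeast carrying cln2 and rad14 alterations (cell cycle control and DNA damage repair) were exposed to compounds. Growth inhibition was measured against vehicle-treated controls.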

[5] = NCI Yeast Anticancer Drug Screen. Data for the bub3 strain (AID 167); details: S. cerevisiae bub3 mutant strain, at 50.0 µM, stronger effect = higher value
Summary of the method: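 Mutant yeast screening strain plus compound; vehicle-treated cultures serve as the 0% inhibition reference.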

[6] = NCI Yeast Anticancer Drug Screen. Data for the mlh1 rad18 strain (AID 175); details: S. cerevisiae mlh1 rad18 strain growth inhibition; at 50.0 µM; stronger effect = higher value
Summary of the method: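 Growth inhibition of the yeast strain was measured after compound exposure and expressed relative to vehicle-treated controls. The strain carries defined defects in DNA damage repair.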

Measured: growth inhibition

OCC(O)C(O)C(OC1OC(CO)C(O)C(O)C1O)C(O)CO (stereo unspecified)
inactive: [1] -1.05% | [2] 37.8% | [3] 26.9% | [4] -2.2% | [5] 13.8% | [6] -3.2%

CC(=O)OCC1OC(n2cnc3c(N)ncnc32)C2OC(C)(C)OC12 (stereo unspecified)
inactive: [1] 11.4% | [2] -30.2% | [3] -19.1% | [4] 1.45% | [5] -1.9% | [6] -12.8%

CCCCCCC1CCC(=O)CC1
inactive: [1] 31.9% | [2] 4.3% | [3] -14.6% | [4] -10.1% | [5] -7.3% | [6] 34.5%

COCC1OC(OC2(COC)OC(COC)C(OC)C2OC)C(OC)C(OC)C1OC (stereo unspecified)
inactive: [1] 22.1% | [2] -4.15% | [3] -9.2% | [4] -34.2% | [5] -18.1% | [6] 5.6%

COc1ccc2c(c1)[n+](=O)c(C(=O)C/C(=N/OCCCc1ccccc1)C(=O)NC13CC4CC(CC(C4)C1)C3)c(C)n2[O-]
inactive: [1] -1.3% | [2] -3.2% | [3] -19.4% | [4] 17.1% | [5] 3.85% | [6] -4.6%

COC(=N)C(C)C
inactive: [1] 26.4% | [2] 14.9% | [3] 4.9% | [4] 13.1% | [5] -6.2% | [6] 22.6%

Cc1ccc(C2OC(=O)C(=O)C2=O)cc1 (stereo unspecified)
inactive: [1] -35.9% | [2] -21.4% | [3] -23.2% | [4] -21.6% | [5] -32% | [6] -3.35%

CCOC(=O)c1cc(=O)[nH]c2ccc(OC)cc12
inactive: [1] 17.2% | [2] 22.2% | [3] 2.25% | [4] 35.6% | [5] 11.6% | [6] 7.05%

FC(F)(F)c1cccc(C=NC23CC4CC(CC(C4)C2)C3)c1
inactive: [1] -16.4% | [2] -14.6% | [3] -2.05% | [4] 10.4% | [5] -30% | [6] 8.75%

OCc1ccc(-c2ccccc2)cc1
inactive: [1] 4.4% | [2] -14.6% | [3] 4.6% | [4] 8% | [5] 3.7% | [6] 28.8%

C/C(CC(=O)Nc1ccc(C)c(C)c1)=N\N(c1ccccc1)c1ccccc1
inactive: [1] -16.6% | [2] -13.8% | [3] -27% | [4] -3.4% | [5] -17.6% | [6] -20.5%

Cc1cc(C)c(CCC(=O)O)c(C)c1
inactive: [1] 6.95% | [2] 4.8% | [3] -0.3% | [4] 6.6% | [5] -7.1% | [6] -1.25%

FC(F)(F)c1ccc(C=NC23CC4CC(CC(C4)C2)C3)cc1
inactive: [1] -8.85% | [2] -9% | [3] -16.2% | [4] -27.1% | [5] -18.9% | [6] -30.9%

CCOC(=O)CCC(C#N)C(=O)OCC (stereo unspecified)
inactive: [1] 0.45% | [2] -3.9% | [3] 9.3% | [4] -10.2% | [5] 27.6% | [6] 6%

CCCCCCCCCCn1cnc2c(=O)[nH]c(N)nc21
inactive: [1] 1.85% | [2] 2.75% | [3] 9.7% | [4] -0.25% | [5] 2.8% | [6] -4.85%

CC(C)Oc1ccc(C(=O)OCCC(C)N2CCCC2)cc1 (stereo unspecified)
inactive: [1] 40.9% | [2] 36.7% | [3] 53.2% | [4] 31.5% | [5] 46.4% | [6] 27.9%

CC(C)CCC[C@@H](C)[C@H]1CC[C@H]2[C@@H]3CC[C@H]4N(C)[C@@H](Cc5ccccc5)CC[C@]4(C)[C@H]3CC[C@]12C
inactive: [1] 21.8% | [2] 27.6% | [3] 32.5% | [4] 24.7% | [5] 15.4% | [6] -0.05%

CCCCC(C)(O)CCC (stereo unspecified)
inactive: [1] 5.8% | [2] -11.9% | [3] 0.5% | [4] 5.05% | [5] 7.3% | [6] -6.05%

COc1ccccc1/C=N/NS(=O)(=O)c1ccc(NC(C)=O)cc1
inactive: [1] 0.85% | [2] -7.05% | [3] 14.1% | [4] -14.7% | [5] -41.3% | [6] -4.2%

O=S(=O)(c1ccc(Br)cc1)C(F)(F)F
inactive: [1] 11.1% | [2] 10% | [3] 0.1% | [4] 2.6% | [5] 12.7% | [6] 5.15%

Cn1cnc(N2CCCC2)c(C#N)c1=S
inactive: [1] 3.45% | [2] -4.95% | [3] -4.7% | [4] -12.2% | [5] 2.55% | [6] 0.25%
